Test results taken from PubChem BioAssay (NCATS).
Inconclusive results are not listed. Active and inactive are the calls of the source. Unless noted, the call rests on the fitted dose curve; in most records, active means well fitted curve in the direction sought with a large enough effect; inconclusive means small, poorly fitted or top-dose-only effect, or another doubt; inactive means no such curve, though single readings can be large; an effect the other way counts as inactive or inconclusive.

Columns and labels:
[1] = Cell Viability - HepG2 (AID 433; calls by dose curve;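 further: potency means the concentration at half of the fitted maximal effect; potency for ATP loss meaning cytotoxicity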); conditions: qHTS
Procedure, shortened: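 Cytotoxicity is scored as loss of intracellular ATP in HepG2 cells exposed to compounds for 40 h. Concentration-response curves, normalized to DMSO and 100 uM tamoxifen, give AC50 values.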

[2] = Cell Viability - SK-N-SH (AID 435; calls by dose curve;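 further: potency means the concentration at half of the fitted maximal effect; compound exposure lasted 40 h at 37 °C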); conditions: SK-N-SH neuroblastoma cell viability qHTS
Procedure, shortened: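 Cells seeded at 1500 per well and incubated 5 hr at 37 °C. Compound added, then 40 hr at 37 °C. CellTiter-Glo added, 20 min at room temperature, luminescence read.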

[3] = molecular target: Mitogen-activated protein kinase 10 (Mus musculus) (UniProt Q61831); experiment: JNK3 AlphaScreen Assay (AID 530; active means well fitted curve in either direction with a large enough effect, not every such curve was filed as active;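 further: kinase came from lysate of stimulated human HepG2 cells; signal reports phosphorylation of biotinylated GST-cJun 1-79 at Ser73 with 10 µM ATP; on the % scale 0 is the no-effect control and ±100 the full control effect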)
Procedure, shortened: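 HepG2 lysate (IL-1b/TNFa pre-activated) + biotin-GST-cJun 1-79 + anti-pSer73 cJun; cpd titration, 15 min RT; ATP 10 uM start; Tris pH 7.6, MgCl2, DTT, vanadate; beads in EDTA buffer; AlphaScreen.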

[4] = Cell Viability - HUV-EC-C (AID 542); further: on the % scale 0 is the no-effect control and ±100 the full control effect; nearly all actives have a fitted effect of over 35% in size
Procedure, shortened: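 Concentration-dependent ATP loss in HUV-EC-C cells is the measure. Exposure lasts 40 hr at 37 °C; luminescence follows CellTiter-Glo addition, and Hill fits give AC50.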

[5] = Cell Viability - Renal Proximal Tubule (AID 545); further: nearly all actives have a fitted effect of over 40% in size
Procedure, shortened: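 Cytotoxicity is scored as a concentration-dependent drop in cellular ATP in primary rat renal proximal tubule cells exposed for 40 hr. AC50 derives from Hill modelling.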

[6] = Cellular Toxicity (caspase-3) HepG2 (AID 654);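 further: cells exposed to compound for 16 hours before reading; 0% = DMSO alone and 100% = caspase signal from 100 µM tamoxifen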
Procedure, shortened: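 Concentration-response AC50 values reflect caspase-3/7 induction in HepG2 cells after 16 hours of compound exposure, quantified by luminescence from liberated aminoluciferin and referenced to 100 uM tamoxifen as full stimulation.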

[7] = Cellular Toxicity (caspase-3) HUV-EC-C (AID 656)
Procedure, shortened: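 Read-out: luminescence proportional to caspase 3/7 activity, measured 20 min after adding Caspase-Glo 3/7 reagent. Cells (HUV-EC-C) had received compound for 16 hr at 37°C. Increases relative to DMSO and 100 uM tamoxifen gave concentration-response AC50 values.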

[8] = Cellular Toxicity (caspase-3) SHSY5Y (AID 657)
Procedure, shortened: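 Cells plated and incubated 5 h at 37 °C, dosed over a concentration range, incubated 16 h, then given Caspase-Glo 3/7 reagent for 1 h at room temperature before luminescence reading. Staurosporine (10 uM) defined full stimulation.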

[9] = Cellular Toxicity (caspase-3) MRC-5 (AID 659);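 further: 0% = DMSO basal and 100% = 10 µM staurosporine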
Procedure, shortened: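 MRC-5 fibroblasts, 1500/well; 16 h cpd, 37 °C; Caspase-Glo 3/7, 1 h RT; lumi read. Norm: DMSO = 0%, 10 uM staurosporine = 100%. Hill-fit AC50 from qHTS conc-response.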

[10] = Cellular Toxicity (caspase-3) SK-N-SH (AID 661); further: potency means the concentration at half of the fitted maximal effect
Procedure, shortened: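 Apoptosis readout in SK-N-SH neuroblastoma: Caspase-Glo 3/7 luminescence following 16 hr treatment in complete culture medium. Normalization used DMSO and 10 uM staurosporine controls.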

[11] = Cellular Toxicity (caspase-3) H-4-II-E (AID 663); conditions: Potency: caspase-3 activation;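 further: cells exposed to compound for 16 hr before readout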
Procedure, shortened: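 H-4-II-E rat hepatoma, 1500 cells/well, 5 hr settle at 37 °C; compound 16 hr, 37 °C, complete medium; Caspase-Glo 3/7, 20 min RT; luminescence. DMSO = 0%, 100 uM tamoxifen = 100%; Hill-equation AC50.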

[12] = Cellular Toxicity (caspase-3) Hek293 (AID 664); conditions: HEK293 caspase-3 activation, DMSO = 0%, 100 µM tamoxifen = 100%; at 92.2 µM (top of the series);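 further: cells exposed to compound for 16 h at 37 °C before readout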
Procedure, shortened: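 Apoptosis readout: Caspase-Glo 3/7 signal in human HEK293 cells following 16-hour compound incubation. Responses scaled between DMSO baseline and 100 uM tamoxifen.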

[13] = Cellular Toxicity (caspase-3) N2a (AID 665);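 further: compound exposure lasted 16 h at 37 °C before readout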
Procedure, shortened: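 Concentration-response qHTS: compound-induced caspase-3/7 luminescence in N2a cells (16 h, 37 °C), relative to DMSO and 10 uM staurosporine controls; AC50 obtained using the standard Hill equation.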

[14] = Cellular Toxicity (caspase-3) NIH 3T3 (AID 666);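 further: caspase signal read after 16 h compound exposure; 0% = DMSO basal and 100% = 100 µM tamoxifen stimulation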
Procedure, shortened: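 Activity: caspase-3/7 induction, NIH 3T3 cells, 16 hr treatment at 37°C, luminescent Caspase-Glo detection; AC50 via Hill equation.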

[15] = Cellular Toxicity (caspase-3) Renal Proximal Tubule (AID 667);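 further: cells exposed to compound for 16 hours at 37 °C before detection; 0% = DMSO basal and 100% = 10 µM staurosporine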
Procedure, shortened: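 In qHTS format, rat primary proximal tubule cells seeded at 1000 per well are exposed to compounds for 16 hours at 37 °C. An increase in Caspase-Glo 3/7 luminescence indicates caspase activation.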

[16] = molecular target: Cytochrome P450 3A4 (Homo sapiens) (UniProt P08684); experiment: qHTS Assay for Inhibitors and Substrates of Cytochrome P450 3A4 (AID 884); further: on the % scale 0 is the no-effect control and ±100 the full control effect; nearly all actives have a fitted effect of over 50% in size
Chain of Cytochrome P450 3A4 (Homo sapiens) (P08684 whole entry, looked up): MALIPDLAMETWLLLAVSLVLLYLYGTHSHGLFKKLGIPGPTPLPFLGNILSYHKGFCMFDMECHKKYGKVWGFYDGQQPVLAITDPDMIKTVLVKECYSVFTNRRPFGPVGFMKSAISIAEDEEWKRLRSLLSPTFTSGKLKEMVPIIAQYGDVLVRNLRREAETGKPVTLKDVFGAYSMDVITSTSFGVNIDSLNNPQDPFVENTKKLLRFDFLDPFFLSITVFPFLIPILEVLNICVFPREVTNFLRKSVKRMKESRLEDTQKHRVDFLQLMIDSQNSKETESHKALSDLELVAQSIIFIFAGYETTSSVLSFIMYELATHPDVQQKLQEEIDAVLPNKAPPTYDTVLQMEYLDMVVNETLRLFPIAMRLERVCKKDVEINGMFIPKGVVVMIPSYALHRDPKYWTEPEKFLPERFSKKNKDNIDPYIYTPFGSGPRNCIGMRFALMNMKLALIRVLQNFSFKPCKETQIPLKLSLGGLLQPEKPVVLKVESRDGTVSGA
Procedure, shortened: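 Luminescent readout of luciferin produced by CYP3A4 (20 nM) dealkylation of Luciferin-PPXE, 25 uM (its KM). NADPH-driven reaction ran 60 min at RT after 10 min compound preincubation; data scaled to 57 uM ketoconazole as 100% inhibition.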

[17] = MultiTox-Fluor Cytotoxicity Assay - LYMP1-001 - Dead Cells (AID 946);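 further: 0% = DMSO and 100% = tetraoctylammonium bromide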
Procedure, shortened: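 LYMP1-001 lymphoblastoid cells (2500/well) treated 16 h at 37 C. Dead-cell protease cleavage of bis-AAF-R110 read at Ex/Em 485/520. Normalized to DMSO and 15 uM tetraoctylammonium bromide; AC50 from Hill fits.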

[18] = MultiTox-Fluor Cytotoxicity Assay - LYMP1-001 - Live Cells (AID 947);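 further: 0% = DMSO only and full inhibition = tetraoctylammonium bromide control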
[19] = Cell Viability - LYMP1-002 - Assay at 16 hr (AID 948);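 further: 0% = DMSO alone and full effect = 92 µM tetraoctylammonium bromide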
Procedure, shortened: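 Acute cytotoxicity is scored as a concentration-dependent fall in intracellular ATP in a human lymphoblastoid line (LYMP1-002) after 16 hr compound exposure at 37 C, measured by luciferase luminescence.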

[20] = MultiTox-Fluor Cytotoxicity Assay - LYMP1-002 - Dead Cells (AID 960);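 further: 0% = DMSO and 100% = tetraoctylammonium bromide; nearly all actives have a fitted effect of over 60% in size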
Procedure, shortened: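 Concentration-dependent increases in membrane-leaked protease activity are quantified in LYMP1-002 cells after 16 hr treatment; values are normalized against DMSO and tetraoctylammonium bromide (15 uM) controls and AC50 derived by Hill modeling.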

[21] = MultiTox-Fluor Cytotoxicity Assay - LYMP1-003 - Dead Cells (AID 961);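 further: 0% = DMSO and 100% = tetraoctylammonium bromide; nearly all actives have a fitted effect of over 70% in size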
Procedure, shortened: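 LYMP1-003 human lymphoblastoid cells (2500/well) exposed to compound 16 h at 37 C in complete medium; dead-cell protease read with bis-AAF-R110 fluorescence (Ex/Em 485/520) after 60 min at room temperature. Normalized to DMSO and 15 uM tetraoctylammonium bromide; AC50 from Hill fit.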

[22] = MultiTox-Fluor Cytotoxicity Assay - LYMP1-003 - Live Cells (AID 962);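 further: 0% = DMSO only and full loss = 92 µM tetraoctylammonium bromide; cytotoxic hits lower the live-cell protease signal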
Procedure, shortened: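 Human lymphoblastoid line LYMP1-003 in complete culture medium, treated 16 hr with titrated compounds. Viable cells quantified via cell-permeant GF-AFC substrate fluorescence; AC50 derived by Hill fitting.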

[23] = Cell Viability - LYMP1-003 - Assay at 24 hr (AID 963);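 further: plate controls were DMSO only for no effect and tetraoctylammonium bromide positive control for full effect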
Procedure, shortened: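 The lymphoblastoid line was treated with titrated compounds for 24 hours, and viable cell number estimated from luciferase-based ATP luminescence.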

[24] = Cell Viability - LYMP1-003 - Assay at 40 hr (AID 964); further: on the % scale 0 is the no-effect control and ±100 the full control effect; nearly all actives have a fitted effect of over 60% in size
Procedure, shortened: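 Acute toxicity is scored as a concentration-dependent loss of intracellular ATP in LYMP1-003 cells (2500/well, complete medium) after 40 hr at 37 C, measured by CellTiter-Glo luminescence; AC50 values derive from standard Hill modelling.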

[25] = Cell Viability - LYMP2-003 (AID 965);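 further: cells exposed to compounds for 24 h before reading; 0% = DMSO only and full effect = 92 µM tetraoctylammonium bromide; nearly all actives have a fitted effect of over 50% in size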
Procedure, shortened: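 Acute cytotoxicity is scored as a concentration-dependent drop in intracellular ATP, measured by luciferase luminescence in human lymphoblastoid cells treated for 24 hours at 37 C. AC50 values derive from Hill-equation modelling.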

[26] = Cell Viability - LYMP2-004 (AID 966);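 further: plate controls were DMSO only for no effect and tetraoctylammonium bromide control for full effect; nearly all actives have a fitted effect of over 65% in size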
Procedure, shortened: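 Viable-cell number estimated from ATP luminescence (CellTiter-Glo) in 2500 human lymphoblastoid cells/well after 24 hr at 37 C with compound. AC50 fitted to the standard Hill equation.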

[27] = Cell Viability - LYMP2-009 (AID 968);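 further: potency means the concentration at half of the fitted maximal effect; cells exposed to compound for 24 h at 37 °C; nearly all actives have a fitted effect of over 55% in size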
[28] = Cell Viability - LYMP2-011 (AID 969); further: potency means the concentration at half of the fitted maximal effect; nearly all actives have a fitted effect of over 60% in size
Procedure, shortened: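 Cells seeded at 2500 per well rest 5 hr before compound addition, then incubate 24 hr at 37 C. CellTiter-Glo reagent is added for 30 min at room temperature before luminescence detection.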

[29] = Cell Viability - LYMP2-013 (AID 970);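 further: potency means the concentration at half of the fitted maximal effect; cells exposed to compound for 24 h at 37 °C; nearly all actives have a fitted effect of over 55% in size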
Procedure, shortened: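 In complete culture medium, human lymphoblastoid cells were dosed for 24 hr at 37 C, with tetraoctylammonium bromide (6.4pM to 92 uM) as positive control. Viability reflects luciferase-based ATP signal; AC50 derived from concentration-response curves.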

[30] = Cell Viability - LYMP2-015 (AID 971); further: potency means the concentration at half of the fitted maximal effect; nearly all actives have a fitted effect of over 55% in size
Procedure, shortened: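 AC50 values reflect Hill-model fits of ATP-based luminescence (CellTiter-Glo) from a human lymphoblastoid line, 2500 cells/well, treated 24 hr at 37 C.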

[31] = Cell Viability - LYMP2-017 (AID 972);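 further: potency means the concentration at half of the fitted maximal effect; cells exposed to compound for 24 hours at 37 °C; nearly all actives have a fitted effect of over 55% in size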
Procedure, shortened: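 In this qHTS format, lymphoblastoid cells in complete medium receive test compound for a day at 37 C before ATP content is quantified by luciferase luminescence. Reported AC50 figures come from standard Hill-equation curve fitting.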

[32] = Cell Viability - LYMP2-021 (AID 974)
Procedure, shortened: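 In qHTS format, compounds are tested against 2500 lymphoblastoid cells per well for 24 h; viable cell number is inferred from ATP-driven luciferase light, and Hill-equation fitting yields AC50 values.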

[33] = Cell Viability - LYMP2-023 (AID 975)
Procedure, shortened: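 In this qHTS, ATP-based luciferase luminescence (CellTiter-Glo) is quantified in human lymphoblastoid cells after 24 hr compound treatment at 37 C; tetraoctylammonium bromide serves as positive control. Concentration-response curves are Hill-fitted to give AC50.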

[34] = Cell Viability - LYMP2-006 (AID 978); further: potency means the concentration at half of the fitted maximal effect; nearly all actives have a fitted effect of over 60% in size
Procedure, shortened: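 Concentration-dependent loss of intracellular ATP in a human lymphoblastoid line after 24 hr treatment at 37 C was measured by CellTiter-Glo luminescence, with AC50 values obtained from standard Hill-equation modelling.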

BrCC(Br)(Br)Br
active: Potency [10] 25.1 µM | Potency [27] 31.6 µM | Potency [28] 39.8 µM | Potency [29] 25.1 µM | Potency [30] 15.8 µM | Potency [31] 15.8 µM | Potency [32] 20 µM | Potency [33] 20 µM | Potency [34] 15.8 µM
inactive: Potency [1] > 92 µM | Potency [2] > 92 µM | Potency [3] | Potency [4] | outcome [5] | outcome [6] | outcome [7] | outcome [8] | outcome [9] | Potency [11] | caspase-3 activation [12] 7.98% | outcome [13] | Potency [14] | outcome [15] | Potency [16] | outcome [17] | outcome [18] | outcome [19] | Potency [20] | Potency [21] | outcome [22] | outcome [23] | Potency [24] | Potency [25] | Potency [26]
